This note sets out measurements from US20250354175, “ATTP MV4-DERIVED SITE-SPECIFIC RECOMBINATION AND ITS USE FOR INTEGRATION OF SEQUENCE OF INTEREST” (INSTITUT NATIONAL DE RECHERCHE POUR L'AGRICULTURE, …, published 2025).

The target of the assay is T1, mv4Int (369 aa integrase) (Lactobacillus delbrueckii bacteriophage …).
T1 chain: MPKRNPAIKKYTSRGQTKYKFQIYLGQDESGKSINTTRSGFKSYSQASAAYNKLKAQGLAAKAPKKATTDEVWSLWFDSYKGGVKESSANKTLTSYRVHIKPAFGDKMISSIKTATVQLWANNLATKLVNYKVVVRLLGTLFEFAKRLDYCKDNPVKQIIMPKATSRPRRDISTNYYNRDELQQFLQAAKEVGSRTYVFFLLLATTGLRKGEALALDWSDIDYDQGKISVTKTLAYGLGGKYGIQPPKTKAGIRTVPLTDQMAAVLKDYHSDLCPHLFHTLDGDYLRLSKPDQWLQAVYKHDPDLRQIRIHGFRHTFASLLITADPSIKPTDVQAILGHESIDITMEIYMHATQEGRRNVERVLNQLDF
In words: cleavage_in_vitro; recombination with attP sharing same overlap. The following applies: tags: expressed from pET15b; label: Cy3; dsDNA, one strand shown.

For the sequence TCAAATAAGGTTTTCTCCTTAATAAGGTCAAATGGTATC, the binding signal came out at 15 fold decrease vs WT.
